{"source": "PubChem BioAssay AID2202239", "about": "(National Center for Advancing Translational Sciences (NCATS), 2025)", "note": "Active and inactive are the calls of the source. The call rests on the fitted dose curve; in most records, active means well fitted inhibition curve with a large enough effect; inactive means flat fitted curve, though single readings scatter. Square brackets hold non-standard residues; d marks the D form. Peptide text beside a SMILES is read from it. Dolaproine = CO[C@@H]([C@@H]1CCCN1)[C@@H](C)C(=O)O; Dil = CC[C@H](C)[C@H](NC)[C@@H](CC(=O)O)OC; NMeV = CN[C@H](C(=O)O)C(C)C"}
{"assay": "Identification of antibody-drug conjugate (ADC) payloads which are substrates of ATP-binding cassette drug efflux transporters: ABCB1-HeLa-KB-8-5-11 cell line with tariquidar", "details": "KB-8-5-11 (P-gp) + tariquidar, viability, CellTiter-Glo, 48 h", "source_text": "Antibody-drug conjugates (ADCs) feature an antibody recognizing a specific protein joined to a potent toxic payload. Numerous antibody-drug conjugates have received FDA approval; however, clinical resistance arises. Resistance mechanisms include decreased expression or mutation of the antibody target, impaired payload release, or increased expression of ATP-binding cassette (ABC) efflux transporters associated with multidrug resistance. We therefore sought to characterize the interaction of ABC multidrug transporters with ADC payloads. We performed a high-throughput screen with 27 common ADC payloads using cells lines expressing ABC transporters P-glycoprotein (P-gp, encoded by ABCB1) or ABCG2 (encoded by ABCG2). Confirmatory assays were also performed using cells transfected to express P-gp, ABCG2, or MRP1 (encoded by ABCC1). Several commonly used ADC payloads were substrates of P-gp, including calicheamicin gamma1, monomethyl auristatin E, DM1, and DM4. All the pyrrolobenzodiazepines tested - SJG136, SGD-1882, SG2057, and SG3199 - were substrates of P-gp, ABCG2, and MRP1. […] These findings highlight the risk of transporter-mediated resistance with certain ADC payloads and underscore the importance of selecting payloads that evade ABC transporter recognition in future ADC development.\nHEK-293 cells were transfected with empty vector (pcDNA) or vector containing the human ABCB1 (MDR-19), ABCG2 (R-5), or ABCC1 gene (MRP1) and were maintained in EMEM with 2 mg/mL G418 added to maintain transporter expression. The HeLa derivative KB-3-1 and the P-gp overexpressing KB-8-5-11 subline were maintained in DMEM; KB-8-5-11 additionally received 100 ng/mL colchicine. H460 parental cells were obtained from the Division of Cancer Treatment and Diagnosis Tumor Repository, National Cancer Institute at Frederick, MD and were cultured in RPMI. The ABCG2 expressing subline H460 MX20 was generated by selecting H460 cells in 20 nM mitoxantrone. Media in all cases was supplemented with 10% FBS and 1% penicillin-streptomycin. We explored 27 common ADC payloads, in two orthogonal, paired cell line sets-a drug selected and transfected set for each transporter--to identify substrates of the ABC transporters P-gp and ABCG2. Compounds were sourced from Levena Biopharma (San Diego, CA), Selleck Chem (Houston, TX), ChemieTek (Indianapolis, IN), or Microsource Discovery Systems (Gaylordsville, CT). Screening was performed as previously described. Briefly, cells were plated at a density of 500 cells/well in 1536 well plates with compounds added using a 1536-head pin tool (Kalypsys, San Diego CA). Cells were incubated with cytotoxic drugs and processed with CellTiter Glo reagent (Promega, Madison, WI) to determine viability after 48 hours. P-gp substrates were identified by comparing compound activity between paired sets of low-expressing (sensitive) and over-expressing (resistant) cell lines."}
{"smiles": "COC(=O)c1cc2c3c(cc(O)c2[nH]1)N(C(=O)c1cc2cc(OC)c(OC)c(OC)c2[nH]1)CC3CCl", "note": "(stereo not drawn)", "Potency": "0.6 nM (active)"}
{"smiles": "CC[C@H](C)[C@@H]([C@@H](CC(=O)N1CCC[C@H]1[C@H](OC)[C@@H](C)C(=O)N[C@@H](Cc1ccccc1)C(=O)O)OC)N(C)C(=O)[C@@H](NC(=O)[C@@H](NC)C(C)C)C(C)C", "note": "(H-[NMeV]V[Dil][Dolaproine]F-OH)", "Potency": "37.5 nM (active)"}
{"smiles": "COc1cccc2c1C(=O)c1c(O)c3c(c(O)c1C2=O)C[C@@](O)(C(=O)CO)C[C@@H]3O[C@H]1C[C@H](N)[C@H](O)[C@H](C)O1", "Potency": "236 nM (active)"}
{"smiles": "CC[C@]1(O)CC2CN(CCc3c([nH]c4ccccc34)[C@@](C(=O)OC)(c3cc4c(cc3OC)N(C)[C@H]3[C@@](O)(C(=O)OC)[C@H](OC(C)=O)[C@]5(CC)C=CCN6CC[C@]43[C@@H]65)C2)C1", "note": "(stereo partly drawn)", "Potency": "6.7 nM (active)"}
{"smiles": "COc1ccc(C2=CN3C(=O)c4cc(OC)c(OCCCOc5cc6c(cc5OC)C(=O)N5C=C(c7ccc(N)cc7)C[C@@H]5C=N6)cc4N=C[C@H]3C2)cc1", "Potency": "59.4 nM (active)"}
{"smiles": "CCc1c2c(nc3ccc(O)cc13)-c1cc3c(c(=O)n1C2)COC(=O)[C@]3(O)CC", "Potency": "298 nM (active)"}
{"smiles": "Cc1nc(Nc2ncc(C(=O)Nc3c(C)cccc3Cl)s2)cc(N2CCN(CCO)CC2)n1", "Potency": "13300 nM (active)"}
{"smiles": "CC[C@H](C)[C@@H]([C@H](N)CC(=O)N1CCC[C@H]1[C@H](OC)[C@@H](C)C(=O)N[C@@H](Cc1ccccc1)c1nccs1)N(C)C(=O)[C@@H](NC(=O)[C@H](C(C)C)N(C)C)C(C)C", "Potency": "0.0472 nM (active)"}
